Test results from PubChem BioAssay AID1822 (The Scripps Research Institute Molecular Screening Center, 2009).
About 3,500 (1.2%) of roughly 290,000 compounds were called active.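 Rule for the calls: active = inhibition above the campaign mean inhibition over all tested compounds plus 3 SD (cut at about 28% in these data); inactive = the rest.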 The entries come from a sample that favours actives as a whole.

tested on: M18 aspartyl aminopeptidase (Plasmodium falciparum 3D7); test: PfM18AAP inhibitors, malaria aminopeptidase, primary screen, biochemical, QFRET, recombinant enzyme (AID 1822); conditions: H-Glu-NHMec fluorogenic cleavage, at 7.35 µM, stronger effect = higher value;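 note: 0% = plate median of test compound wells and 100% = 2 mM ZnCl2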

inhibition, inactive:
Cn1cncc1COC(=O)c1ccc(Cl)cc1 -13.9%
Oc1ccc(-n2nnnc2SCc2c(F)cccc2Cl)cc1 9.59%
C/C(CC1CC(C)(C)OC1=O)=N/Nc1nc(-c2ccccc2)cs1 (stereo not given) 6.59%
COc1cc(CC(=O)N2CCC(n3nccc3NC(=O)C3CC3)CC2)cc(OC)c1OC 1.44%
Cc1ccc2c(c1)sc1ncc(NC(=O)c3ccccc3)c(=O)n12 -1.31%
CC(=O)c1ccc(N2CCN(CC(O)c3ccccc3)CC2)cc1 (stereo not given) -0.23%
CCC(O)CNc1nc(-n2nc(C)cc2C)nc2sc3c(c12)CC(C)(C)OC3 (stereo not given) -1.41%
CC1CC(C)CN(CCCNC(=O)c2csc3c2CCCCC3)C1 (stereo not given) -10.4%
S=C(NCCCc1ccccc1)Nc1ccc(Br)cc1 -6.24%
CCc1ccc(C(CNc2nc(C(F)(F)F)nc3ccccc23)N(C)C)cc1 (stereo not given) 2.51%
Cc1cc(C)c2nc(N(CCN(C)C)C(=O)/C=C/c3cccs3)sc2c1 0.71%
COc1ccccc1CCNC(=O)C1CCN(C(=O)/C=C/c2ccccc2)CC1 -9.1%
CCc1c(C)sc(NC(=O)c2cccs2)c1C(N)=O -38.8%
CCN(C(=O)CSc1ncn[nH]1)c1cccc2ccccc12 19%
Cc1ccc(C)c(NC(=O)CSc2nc3c(oc4ccccc43)c(=O)n2-c2ccccc2)c1 2.4%
CSc1ccc(S(=O)(=O)NCc2ccc(Cl)cc2)cc1 5.25%
C=CCN(C(=O)Nc1ccc2oc(C)nc2c1)c1ccccc1 13%
O=C(Nc1ccccc1)Nc1nnc(COc2ccccc2F)s1 -2.7%
C=CCSc1nc2c(c(=O)[nH]c(=O)n2C)n1Cc1ccccc1 -7.79%
Cc1ccc(-n2c(C)cc(/C=N/Nc3ccc([N+](=O)[O-])cn3)c2C)c(C)c1 7.66%
O=C(Nc1cccc(O)c1)c1ccc(C(=O)c2ccccc2)o1 -0.92%
CCCC(C(=O)NC1CCCC1)N(C(=O)Cn1nnc(-c2ccc(C)o2)n1)c1cccc(O)c1 (stereo not given) -0.55%
CN(C(=O)CSc1nnc(-c2n[nH]c3ccccc23)o1)c1ccccc1 -5.28%
CCOc1ccc(C(=O)Nc2ccc(S(=O)(=O)NCC3CCCO3)cc2)cc1OCC (stereo not given) -11.8%
O=C(O)c1ccccc1-c1ccccc1C(=O)NCCc1ccccc1 0.27%
O=C(CCCN1C(=O)/C(=C/c2cccs2)SC1=S)Nc1ccc(O)cc1 1.87%
Cc1cc(C)nc(N/N=C/c2ccncc2)n1 11%
COc1cccc(COc2ccc(N(C)S(=O)(=O)c3ccccc3)cc2)c1 4.14%
O=C(CO/N=C/c1ccccc1OC(F)F)NC1CCCC1 3.38%
CCOc1ccccc1-c1cc(C(=O)N/N=C(\C)c2cccnc2)c2ccccc2n1 1.07%
CN(C(=O)CC1C(=O)NCCN1Cc1ccc2ccccc2c1)C1CCOCC1 (stereo not given) 9.14%
Cc1cc(F)ccc1NC(=S)NCCc1ccccc1 -8.4%
Cc1c(NC(=O)Nc2ccccc2Cl)sc(=S)n1C 4.48%
Nc1ccccc1SC(C[N+](=O)[O-])c1ccccc1 (stereo not given) 14.1%
Cc1ccc(OCC(=O)Nc2ccc(NC(=O)c3cccs3)cc2)c(C)c1 2.4%
COc1cc(CNCc2ccc3c(c2)OCO3)c([N+](=O)[O-])cc1OC 13.5%
COC(=O)c1c(NC(=O)CCN2CCOCC2)sc2c1CCCC2 -1.78%
CCN(c1cccc(C)c1)S(=O)(=O)c1ccc(-c2coc(C)n2)cc1 -0.79%
O=C(CN1C(=O)c2cccnc2Oc2ccc(Cl)cc21)Nc1ccc(F)cc1 -4.17%
COc1ccc(CCNC(=O)CN2C(=O)COc3ccc(S(=O)(=O)N4CCCC4)cc32)cc1OC 0.73%
COCCCNC(=O)CN1C(=O)CSc2ccc(S(=O)(=O)N3CCOCC3)cc21 6.04%
Cc1csc(=Nc2ccccc2)n1CCO 2.31%
CN(C)/C=C1/C(=O)Nc2ccccc21 7.19%
Cc1ccc2c(c1)c1ncn(Cc3ccc(F)cc3)c(=O)c1n2C -2.55%
C=CCOc1cccc(CNCc2cccnc2)c1 -17.3%
O=C(NCc1ccncc1)C1CCN(C(=O)c2cccc(Cl)c2)CC1 -1.77%
Fc1cc(F)c2nc(Nc3nc4c(F)cccc4s3)sc2c1 -6.75%
C/C(=N\NC(=O)c1ccc(C)cc1)C1C(=O)c2ccccc2C1=O 9.83%
O=C(COC(=O)c1ccc(N2CCCC2=O)cc1)c1ccc(OC(F)F)cc1 0.74%
Cc1cc(=O)oc2c(C)c(OC(C)C(=O)NC3CCN(Cc4ccccc4)CC3)ccc12 (stereo not given) -1.22%
CCN(CC)c1ccc(/C=N/NC(=O)c2cnccn2)c(O)c1 9.64%
Cc1cc(NC(=O)CCC(=O)N(CC(=O)NCC2CCCO2)c2ccccc2)no1 (stereo not given) -2.56%
Cc1ccc(C(=O)N/C(=C\c2ccco2)C(=O)N2CCSCC2)cc1C -11%
Cn1cc[n+](C)c1COc1ccc(C=O)cc1 -14%
CCC(c1nnnn1C(C)(C)C)N(Cc1cc2cccc(C)c2n2nnnc12)C1CCCC1 (stereo not given) -1.66%
COc1cccc(-n2c(N)cc(=O)nc2SCC(=O)Nc2cc(C)on2)c1 -2.14%
CC(=O)N1c2ccc(S(=O)(=O)N3CCC(C(=O)N4CCN(c5ccccc5)CC4)CC3)cc2CC1C (stereo not given) 5.96%
S=C(NCCc1ccccc1)N1CCCCC1 -5.18%
CC(C)OC(=O)c1c(NC(=O)c2ccco2)sc2c1CCCC2 -7.19%
Cc1cc(OCc2cc(C(=O)NCc3cc(C(C)C)no3)no2)cc(C)c1Cl -17.4%

inhibition, active:
C/C(=C\C(=O)c1ccccc1)Nc1cccc(O)c1 31%
COc1ccccc1NC(=O)c1ccc(N2CC3CC(C2)c2cccc(=O)n2C3)c(NC(=O)c2cccnc2)c1 (stereo not given) 29.5%
COc1cc(NC(=S)N2CCCC(C)C2)c(OC)cc1Cl (stereo not given) 33.9%
c1ccc2sc(NN=C3CCCC3)nc2c1 43.7%
Nc1c(C(=O)c2cccs2)sc2nsc(SCCN3CCCCC3)c12 28.8%
C=CCn1c(Cn2nnc3ccccc32)nnc1SCC(=O)N/N=C/c1cc(Br)cc(OC)c1O 28.3%
COc1cc(S(=O)(=O)Nc2ncn[nH]2)ccc1Cl 51.4%
Cc1cccc(NC(=O)c2sc3nc(N4CCOCC4)c4c(c3c2N)CCCC4)c1 41%
CCN1/C(=C/C(=S)Nc2ccccc2)Sc2ccccc21 46.3%
Oc1ccc(-c2csc(Nc3cccnc3)n2)cc1 55.7%
COc1cccc2sc(NNC(=O)c3nc4ccccc4s3)nc12 30.1%
N#CCC(=O)N/N=C/c1ccc(SCC(=O)Nc2ccccc2)o1 34.6%
Cc1ccc(NC(=O)c2c(NC(=O)CCC(=O)O)sc3c2CCCCC3)cc1 36.1%
Nc1nc(SCC(=O)Nc2cc(C(F)(F)F)ccc2Cl)[nH]c(=O)c1NC(=O)c1ccco1 30.4%
Cc1c(CC(=O)N2CCN(C(=O)C3COc4ccccc4O3)CC2)c(=O)oc2c(O)c(O)ccc12 (stereo not given) 56.5%
